Laboratory results reported in PubChem BioAssay (NCI).
This is part of a sample that, as a whole, favours compounds with a hit. Of some 83,000 tested, about 20% had one in any assay.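 48-hour exposure, single concentration, 96-well plates; percent growth endpoint where 0 means no net growth. Active: below 10.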 Unmarked numbers belong to inactive results. Active and inactive are the calls of the source.

Columns and labels:
Experiment in all cases: NCI-60 one-dose screen, 48 h (100 = growth as untreated, 0 = no growth, -100 = all killed)
Settings in all cases: 10 µM unless noted
HT29 colon = tested on: HT29 colon
SNB-75 CNS = tested on: SNB-75 CNS
SNB-19 CNS = tested on: SNB-19 CNS
U251 CNS = tested on: U251 CNS
PC-3 prostate = tested on: PC-3 prostate
SK-MEL-5 melanoma = tested on: SK-MEL-5 melanoma
UACC-62 melanoma = tested on: UACC-62 melanoma
SK-MEL-28 melanoma = tested on: SK-MEL-28 melanoma
SK-MEL-2 melanoma = tested on: SK-MEL-2 melanoma
LOX IMVI melanoma = tested on: LOX IMVI melanoma

SMILES | growth (HT29 colon) | growth (SNB-75 CNS) | growth (SNB-19 CNS) | growth (U251 CNS) | growth (PC-3 prostate) | growth (SK-MEL-5 melanoma) | growth (UACC-62 melanoma) | growth (SK-MEL-28 melanoma) | growth (SK-MEL-2 melanoma) | growth (LOX IMVI melanoma)
NC(N)=NC(N)=NCCCc1ccccc1 | 68.2% [100 µM] | 57.5% [100 µM] | 77.8% [100 µM] | 83.7% [100 µM] | 52.7% [100 µM] | 28.6% [100 µM] | 88.4% [100 µM] | 97% [100 µM] | 70.7% [100 µM] | 
O=C(O)c1ccccc1C(=O)OC1CCCC2CCCC21 (centres undefined) | 100% | 96.5% | 104% | 114% | 97.5% | 104% | 97% | 109% | 136% | 95.1%
Cc1nn(-c2ccccc2)c(Cl)c1C(CC(=O)c1ccc(Cl)cc1)CC(=O)c1ccc(Cl)cc1 | 77% | 86.8% | 82.4% | 82.2% | 73.1% | 89.7% | 82.4% | 112% | 89.1% | 
CCOC(=O)C1=C(C)N2C(=NC3=C(CCC/C3=C\c3ccc(Cl)cc3)C2c2ccc(Cl)cc2)S1 (centres undefined) | -54.3% (active) | 64.2% | 55.4% | -100% (active) | 24.3% | 40.8% | 54.7% | 48.8% | 76.6% | -100% (active)
O=C1Cc2cc(CCn3cncn3)c(Cl)cc2N1 | 97.1% | 63.6% | 74.4% | 73.4% | 86.4% | 40.1% | 68.2% | 67.2% | 71.3% | 81%
Cn1c(=O)c2nc(SCc3ccccc3)n(C)c2n(C)c1=O | 113% | 104% | 89.4% | 101% | 102% | 101% | 109% | 119% | 101% | 99.1%
Oc1ccc(Cc2ccc(O)c(C3CC(c4ccc(Cl)cc4)=NN3)c2)cc1C1CC(c2ccc(Cl)cc2)=NN1 (centres undefined) | 51% | 36.1% | 29.4% | 12.7% | 23.8% | 24.4% | 36.3% | 57.7% | -10.8% (active) | 
C/C(=N/N=C(N)N)c1ccc(Cl)cc1 | 80.9% | 81.3% | 92.6% | 89.4% | 42.3% | 94.1% | 91.2% | 178% | -5.11% (active) | 
NC(=O)NN=C(C1CC1)C1CC1 | 103% | 92.6% | 106% | 98.4% | 112% | 111% | 110% | 116% | 110% | 95.9%
CO[C@H]1/C=C/O[C@@]2(C)Oc3c(C)c(O)c4c(O)c(c(/C=N/N5C(C)CN(Cc6ccccc6)CC5C)c(O)c4c3C2=O)NC(=O)/C(C)=C\C=C\[C@H](C)[C@H](O)[C@@H](C)[C@@H](O)[C@@H](C)[C@H](OC(C)=O)[C@@H]1C (some centres undefined) | 87.6% | 127% | 97.8% | 56.9% | -19.5% (active) | 67.4% | 72.8% | 94.2% | -39.4% (active) | 76%
O=C(OCCBr)c1ccc(Cl)c([N+](=O)[O-])c1 | 45.4% | 104% | 38.9% | -31.7% (active) | 70% | 113% | 104% | 60% | 94.1% | 91.1%
COc1cc2cn3c4ccc(O)cc4nc(N)c3c2cc1OC | 24.3% | 2.21% (active) | 20.5% | 4.61% (active) | 35.8% | -54.9% (active) | -59.4% (active) | 39% | 21.2% | -40.5% (active)
CC(=O)c1ccc2c3c(n(C)c2c1)CCCC3 | 92.6% | 92.1% | 99.6% | 102% | 100% | 102% | 96.5% | 96.5% | 104% | 
Cc1cc(C)c(OC(=O)CSc2nc3ccccc3c(=O)n2CCc2ccccc2)cc1C | 99.5% | 88.1% | 103% | 74.1% | 66% | 108% | 77% | 111% | 112% | 
Cc1cc(NC(=O)c2ccc(N)cc2)ccc1N=Nc1ccc2c(O)c(N=Nc3ccc(Cl)c(S(=O)(=O)O)c3)c(S(=O)(=O)O)cc2c1 | 91% | 104% | 105% | 68.7% | 92% | 65.1% | 88.5% | 96.4% | 98.3% | 
COc1ccc(-c2nn(-c3cccc(Cl)c3)cc2C2CC(c3ccccc3)=NN2C(C)=O)cc1 (centres undefined) | 62.7% | -3.45% (active) | 72.9% | 66.7% | 69% | 77.2% | 83.5% | 69.9% | -2.7% (active) | 76.7%
CC/C(=C\c1ccc(N(C)C)cc1)c1ccncc1 | 14.6% | 39.2% | 64.5% | 29.3% | 65.4% | 32.5% | 44% | 65.4% | 49.9% | 41.5%
Cc1c(C(N)=O)sc2c1c(=O)n(Cc1ccccc1)c1nnc(SCC(=O)Nc3ccc(Cl)cc3)n21 | 37.1% | -52% (active) | 58% | 20.2% | 38.1% | 51.8% | 57.6% | 17.3% | 0.559% (active) | 41.8%
Clc1ccc(-n2cnc3c(Cl)ncnc32)cc1Cl | 74.8% | 99.5% | 91.5% | 78.2% | 110% | 103% | 85.4% | 64.1% | 89.7% | 
COc1cccc(CCC2C(=O)CCCC2=O)c1 | 111% | 108% | 96.8% | 109% | 104% | 104% | 103% | 119% | 112% | 
COc1ccc(-n2nc3c(c2-c2ccc(OC)c(OC)c2)-c2oncc2CC3)cc1 | 80% | 94.2% | 96.9% | 85.3% | 88.3% | 81.8% | 73.3% | 75.1% | 92.8% | 58.1%
O=Cc1c[nH]c2ccc(NC(=O)OCc3ccccc3)cc12 | 89% | 87.1% | 89% | 78.8% | 48.6% | 99.1% | 90.4% | 145% | -19.1% (active) | 105%
O=C(c1ccccc1)c1ccco1 | 103% | 80.3% | 93.1% | 99.1% | 95.4% | 106% | 93% | 111% | 104% | 89.8%
COc1ccc(C2=NNC(c3cc(Cc4ccc(O)c(C5CC(c6ccc(OC)cc6)=NN5)c4)ccc3O)C2)cc1 (centres undefined) | 92.2% | 46.6% | 48.2% | 24.8% | 42.4% | 47.4% | 49.2% | 79.4% | 20.1% | 
Cc1c(C(N)=O)sc2ncn(Cc3ccccc3)c(=O)c12 | 103% | 92.6% | 102% | 96.9% | 113% | 103% | 102% | 112% | 109% | 
Nc1nc(N)c([N+](=O)[O-])c(=O)[nH]1 | 98.6% | 106% | 108% | 102% | 94.5% | 102% | 105% | 107% | 84.2% | 105%
